Experimental findings from PubChem BioAssay AID2501 (Southern Research Specialized Biocontainment Screening …, 2010) are described below.

The structures appear in SMILES notation. The campaign covered roughly 2,200 compounds. About 1,200 (55%) were called active. No cut-off is given here; in the data, nearly all actives have IC50 up to about 92 µM. The set was probably picked from earlier hits. The list shows a part of the results.

The assay is described as follows: counter assay for TAg ATPase ADP read-out – biochemical, ADP-Hunter, fluorescence, counter-screen (AID 2501).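 For inhibition: 0% = enzyme with vehicle and 100% = reference inhibitor wells; higher means more inhibition.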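 Note: purified T antigen ATPase.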 The following applies: series mostly up to 100 µM; inhibition: at the top concentration. On the technique in general: Counterscreens check selectivity or assay interference.
For the compound `COc1cc2c(cc1OC)C[N+](C)(C)CC2`, the IC50 (commonly the concentration needed to halve the response being measured) is 72.6 µM (active).

In the case of `CC1=C(C)CS(=O)N(S(=O)(=O)c2ccccc2)C1` (centres undefined), the inhibition (commonly the change of the read-out against control, counted positive when it falls) was 0.26% (inactive).

As for `C[N+]1(CCCCSc2ccc(O)cc2)CCCCC1`, the IC50 was 4.59 µM (active).

With `Cc1ccc(S(=O)(=O)N2CCCOC2CNC(=O)C(=O)NCCc2c[nH]c3ccccc23)cc1` (centres undefined), the “inhibition” value is 18.5% (inactive).

In the case of `CC(C)c1ccc(S(=O)(=O)N2CCN(CC(=O)c3ccc(O)c(O)c3)CC2)cc1`, the IC50 was 5.79 µM (active).

With `CC(=O)c1cc2c(O)c(O)ccc2o1`, the IC50 is 7.04 µM (active).

For the compound `CCOc1ccccc1NC(=O)COC(=O)c1cccc(-c2ccc(OC(C)=O)cc2)c1`, the “inhibition” value is 24.5% (inactive).

On to `COc1ccc(N2CCC(CNC(=O)Nc3cccc(OC)c3)C2)cc1` (centres undefined), for which the IC50 was 3.36 µM (active).

As for `O=C1NC(=S)SC1=C1CCCC1`, the “inhibition” value was 23.6% (inactive).

With `O=C(NO)c1ccc(C(=O)N(C2CCCCC2)C2CCCCC2)cc1`, the “inhibition” value was 18.3% (inactive).

As to `CCOc1ccc(OC(=O)c2cccc(S(=O)(=O)N3CCN(C)CC3)c2)cc1`, the IC50 was 41.5 µM (active).

As to `CCN(CC)CCCCN1c2ccccc2Sc2ccccc21`, the IC50 is 6.81 µM (active).

`CCOC(=O)c1c(C)[nH]c(C(=O)OCC(=O)Nc2cc(Cl)ccc2OC)c1C`: the “inhibition” value is -25.2% (inactive).

Regarding `O=C(O)CN1C(=O)/C(=C\c2cc([N+](=O)[O-])ccc2OCc2ccccc2Cl)SC1=S`, the “inhibition” value was -18.7% (inactive).

In the case of `Cc1cc(C)nc(Nc2ccc(O)cc2)n1`, the IC50 was 3.35 µM (active).

Take `CC(C)(C)NC(=O)COC(=O)c1cc(F)c(F)cc1Cl`: the “inhibition” value is 0.35% (inactive).

With `COc1cc(/C=N/NC(=O)Cn2nnc3ccccc32)ccc1O`, the IC50 was 2.86 µM (active).

Consider `COC/C=C/C1=CC2=CC(=O)C(C)(OC(=O)c3cnc4ccccc4n3)C(=O)C2=CO1` (centres undefined), for which the “inhibition” value was -8.04% (inactive).

In the case of `COCCCNC(=O)c1cc2cc3cc(OC)ccc3nc2o1`, the “inhibition” value is 5.55% (inactive).

As for `NNC(=O)c1sc2cc(C(F)(F)F)cnc2c1-c1ccccn1`, the “inhibition” value is -6.44% (inactive).

On to `COc1ccc(/C=N\NC(=O)c2ccc(=O)[nH]n2)cc1O`, for which the IC50 was 3.12 µM (active).

Take `O=C(c1ccccc1)N1CCN(c2ccc(NCc3ccc4c(c3)OCO4)cc2)CC1`: the IC50 was 5.7 µM (active).

Consider `Cc1cc(C)c2c(c1)NC(C(=O)O)C1CC=CC21` (centres undefined), for which the “inhibition” value is 9.1% (inactive).

Turning to `O=C1NC(C(=O)O)=CC(c2ccc([N+](=O)[O-])cc2)N1` (centres undefined), the “inhibition” value was -6.48% (inactive).

For the compound `Cc1ccc(C(C(=O)NCc2ccc(F)cc2)N(CCCO)C(=O)C2COc3ccccc3O2)o1` (centres undefined), the “inhibition” value was -18.2% (inactive).

As to `Cc1cc(NC(=O)c2noc3c2CCCCC3)no1`, the “inhibition” value was -7.35% (inactive).

With `O=C(N/N=C/c1ccc(O)c(O)c1)c1cccc(S(=O)(=O)N2CCCC2)c1`, the IC50 was 4.88 µM (active).

For `Oc1cc(O)cc(/C=C/c2ccc(O)c(O)c2)c1`, the “inhibition” value was 21.8% [at 50 µM] (inactive).

`Cc1cccc(/C=N/n2c(-c3ccncc3)n[nH]c2=S)c1`: the IC50 was 88.6 µM (active).

With `CCOc1cccc(=O)c2c(C)n(-c3ccc(C(=O)O)cc3)c(C)c12`, the “inhibition” value was -5.55% (inactive).

As to `COc1ccc2c(c1)c(C(=O)N/N=C/c1ccc(O)c(O)c1)c(C)n2C`, the IC50 was 14.6 µM (active).

Regarding `COc1ccc(C(=O)CCNc2ccc(C)c(Cl)c2)cc1`, the “inhibition” value is 4.87% (inactive).

As to `CN(C)c1ccc(NC(=O)c2cccc(N3C(=O)CCC3=O)c2)cc1`, the IC50 was 6.4 µM (active).

Turning to `Oc1ccc(/C=N/N=C/c2ccc(O)c(O)c2)cc1O`, the IC50 is 2.99 µM (active).

As to `Cc1cccc(N2CCN(C(=O)Cn3sc4nc(C)cc(C)c4c3=O)CC2C)c1` (centres undefined), the “inhibition” value was -23.9% (inactive).

On to `O=C1CCCC(O)=C1C=Nc1ccc(O)cc1`, for which the IC50 was 4.6 µM (active).

`Cc1ccc(C(=O)C2CCN(CC(=O)Nc3ccc(N(C)C)cc3)CC2)cc1`: the IC50 was 6.37 µM (active).

In the case of `Oc1ccc(-c2cn3ccccc3n2)cc1O`, the IC50 was 5.62 µM (active).

For `C/C(=N/OC(=O)C1CC1)c1cc(-c2ccc(Cl)cc2)no1`, the “inhibition” value was 25.3% (inactive).

As for `Cc1ccc(S(=O)(=O)N2CCOCC2)cc1NC(=O)CN1CCN(c2ccc(O)cc2)CC1`, the IC50 was 5.44 µM (active).

Take `COC(=O)c1sc2nc(-c3ccco3)ccc2c1N`: the “inhibition” value is 22.9% (inactive).

For the compound `CCCCOC1(c2ccccc2)NC(=S)NN=C1c1ccccc1` (centres undefined), the IC50 is 4.2 µM (active).

`COc1cccc2c(=O)n(CC(=O)Nc3ccccc3F)ccc12`: the “inhibition” value is -11.2% (inactive).

In the case of `O=C1NC(=O)/C(=C/c2ccc(O)cc2)S1`, the IC50 is 5.07 µM (active).

As to `COc1cc(/C=N/Nc2nc3ccccc3[nH]c2=O)ccc1O`, the IC50 is 8.65 µM (active).

Regarding `CCN(CC)c1ccc(-c2nc3cnccn3c2NC2CCCC2)cc1`, the IC50 is 12.1 µM (active).

Regarding `CCN(CC)c1ccc(NC(=O)COC(=O)COc2ccccc2[N+](=O)[O-])cc1`, the IC50 is 6.35 µM (active).

For `Cc1n[nH]c(=O)nc1Nc1ccc(O)cc1`, the half-maximal inhibitory concentration (IC50) was 2.48 µM (active).

Consider `O=C(O)c1ccc(-n2c(-c3cc(-c4ccco4)[nH]n3)n[nH]c2=S)cc1`, for which the “inhibition” value is 27.3% (inactive).

With `Cc1ccc2oc(=O)c(/C=C(\O)CC(C)C)nc2c1`, the IC50 is 4.38 µM (active).

Turning to `CCOC(=O)C1CCN(c2ncnc3c2nnn3Cc2ccccc2Cl)CC1`, the “inhibition” value was -12.6% (inactive).

Regarding `O=c1ccc2cc(O)c(O)cc2o1`, the IC50 was 11.3 µM (active).

Regarding `c1csc(CN2CCOCC2)c1`, the “inhibition” value was -24.8% (inactive).

On to `N#C/C(=C\c1cccc(Cl)c1)C(=O)c1ccccc1`, for which the “inhibition” value is -20.2% (inactive).

Regarding `CCCC[n+]1c2ccccc2cc2ccccc21`, the “inhibition” value is 9.88% (inactive).

For the compound `O=C(O)C(c1ccccc1)N1C(=O)/C(=C\c2ccc(O)c(O)c2)SC1=S` (centres undefined), the IC50 was 8.33 µM (active).

As to `Cc1cccc(-n2c3nc(=O)[nH]c(=O)c-3cc3cc([N+](=O)[O-])ccc32)c1`, the “inhibition” value was -3.39% (inactive).

For `CCOc1ccc(OCCC(=O)OCC(=O)Nc2cc(OCC)c(N3CCOCC3)cc2OCC)cc1`, the IC50 was 8.04 µM (active).

Regarding `CCn1ccc(C(=O)N2CCN(c3ncccn3)CC2)n1`, the “inhibition” value was -18.8% (inactive).

Take `O=C(/C=C/c1cccc(Cl)c1)c1ccc([N+](=O)[O-])o1`: the “inhibition” value was -11.4% (inactive).

Consider `Cc1nnc(SCC(=O)Nc2ccc(N(C)C)cc2)n(N)c1=O`, for which the IC50 was 5.56 µM (active).

On to `COc1cc(SC)ccc1C(=O)N1CCN(c2ccc(O)cc2)CC1`, for which the IC50 was 5.86 µM (active).

As to `NS(=O)(=O)c1ccc(N/N=C/c2ccc[nH]2)c([N+](=O)[O-])c1`, the IC50 was 14.6 µM (active).

`O=C(O)c1cc(S(=O)(=O)O)cc(Nc2c3ccccc3nc3ccccc23)c1O`: the IC50 was 14.7 µM (active).

Take `OCCc1c[nH]c2ccc(C(F)(F)F)cc12`: the “inhibition” value is 8.25% (inactive).

With `CC(=O)c1ccc2c(c1)C1C=CCC1C(C(=O)O)N2` (centres undefined), the “inhibition” value was -19.7% (inactive).

For `O=C(CCC(=O)N1CCN(c2ccccc2F)CC1)N1CCN(c2ccccc2)CC1`, the “inhibition” value is -11.5% (inactive).

Consider `O=C(Nc1ccc2nc(-c3ccco3)c(-c3ccco3)nc2c1)NC1CC1`, for which the “inhibition” value is -52.1% [at 50 µM] (inactive).

For `Nc1ccc(Sc2ccccc2CC(=O)O)cc1`, the IC50 was 16.9 µM (active).

Consider `CCCNC(=O)c1ccc2c(=O)c(O)c(-c3cccc(Br)c3)[nH]c2c1`, for which the “inhibition” value is 22.1% (inactive).

Regarding `Cc1ccc(/C(O)=C2/C(=O)C(=O)OC2c2ccc(Cl)cc2)cc1` (centres undefined), the “inhibition” value was -3.47% (inactive).

As for `Cc1ccc2c(c1)NC(=O)c1cccnc1N2`, the IC50 was 4.54 µM (active).

`CCCn1cnc2cc(NCc3cccc(OC)c3O)ccc21`: the IC50 was 4.87 µM (active).

As for `Cc1ccc(N/C(C(Cl)=C(Cl)Cl)=C(/Cl)[N+](=O)[O-])c(C)c1`, the “inhibition” value was 13.1% (inactive).

Regarding `O=C(O)C1OC(Oc2c(-c3ccc(O)c(O)c3)oc3cc(O)cc(O)c3c2=O)C(O)C(O)C1O` (centres undefined), the IC50 was 8.72 µM (active).

As to `CCOc1ccccc1N1CSC2=C(C#N)C(c3c(OC)ccc4ccccc34)CC(=O)N2C1` (centres undefined), the IC50 is 81.2 µM (active).

Consider `COc1cc(/C=N/NC(=O)CC#N)cc(Br)c1O`, for which the IC50 was 6.13 µM (active).

As for `Cc1cc(/C=N/NC(=O)C(O)(c2ccccc2)c2ccccc2)c(C)n1-c1cccc(C(=O)O)c1`, the “inhibition” value is -36.7% (inactive).

In the case of `O=c1c2cc(O)c(O)cc2oc2cc(O)c(C3OC(CO)C(O)C(O)C3O)c(O)c12` (centres undefined), the IC50 was 6.35 µM (active).

Regarding `Cn1cccc1Cc1nnc(SCC(=O)NCC2CCCO2)n1C` (centres undefined), the “inhibition” value is 11.1% (inactive).

On to `CCOc1cc(/C=C2\C(=N)N3N=CSC3=NC2=O)ccc1OS(=O)(=O)c1ccccc1`, for which the “inhibition” value is 1.1% (inactive).

In the case of `CC(=O)O[C@H]1C[C@@]2(C)[C@@H](C[C@@H](O)[C@H]3[C@@]4(C)CC[C@@H](O)[C@@H](C)[C@@H]4CC[C@@]32C)/C1=C(\CCC=C(C)C)C(=O)O`, the “inhibition” value is -1.81% (inactive).

With `Cc1ccc(-n2c(-c3cc(-c4ccco4)[nH]n3)n[nH]c2=S)c(Br)c1`, the “inhibition” value is 27.1% (inactive).

With `CN1CCC/C1=C/C=C1\SC(=S)NC1=O`, the IC50 is 7.5 µM (active).

As for `Nc1ccc(-n2nncc2-c2ccc(Cl)cc2)cc1`, the “inhibition” value is 28.3% (inactive).

For the compound `Clc1ccccc1CSc1nnc(-c2ccco2)c(-c2ccco2)n1`, the “inhibition” value is -26.5% (inactive).

Regarding `CC(C)(C)c1cc[n+](C2=C([O-])c3ccccc3C(=O)/C2=N\S(=O)(=O)c2ccccc2)cc1`, the “inhibition” value is -13.2% (inactive).

As to `Cc1cc2c(N)cccc2nn1`, the “inhibition” value was 13.3% (inactive).

On to `O=C1/C(=C/c2ccco2)SC(=S)N1CCC(=O)N1CCCCC1CCO` (centres undefined), for which the “inhibition” value is 4.5% (inactive).

With `Nc1nc(-c2ccco2)cs1`, the IC50 was 10.8 µM (active).

Turning to `COc1ccc(NC(=S)N/N=C/c2ccc(F)c(F)c2)cc1`, the IC50 is 23.4 µM (active).

For `O=C1CCCC2=C1Sc1ccccc1N2`, the IC50 is 7.55 µM (active).

As for `COc1cc(/C=N/NC(=O)c2ccccc2)ccc1O`, the IC50 is 5.63 µM (active).

Regarding `C=CCn1c(-c2ccc3ncccc3c2)n[nH]c1=S`, the “inhibition” value is 22.6% (inactive).

For `CN(C)c1ccc(NC(=O)COC(=O)CCC(=O)c2ccc(F)cc2)cc1`, the IC50 was 4.64 µM (active).

For the compound `COc1cc(/C=N/NC(=O)C2COc3ccccc3O2)ccc1O` (centres undefined), the IC50 is 3.2 µM (active).

With `CCCCOC(=O)c1ccc(NC(=O)Nc2ccc(OC)c(OC)c2)cc1`, the “inhibition” value is 0.76% (inactive).

For the compound `COCCn1nnnc1C(c1cc2cc(OC)c(OC)cc2[nH]c1=O)N1CCN(c2ccc(O)cc2)CC1` (centres undefined), the IC50 was 8.81 µM (active).

On to `COc1cc(/C=C(\C#N)c2nc3ccccc3n2C)cc(OC)c1O`, for which the IC50 was 6.31 µM (active).
